Calls of active or inactive are those of the source.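 Rule for the calls, unless noted: active = fluorescence slope after compound addition differing from the mean of all screened samples at 99.7% confidence, in either direction; inactive = the rest.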
Columns and labels:
[1] = inhibitors of TNFa-induced NFkB p65 translocation, primary screen, imaging, HUVEC, MLSMR starter and 10KST1 sets (AID 438;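 active = inhibition above 20% together with a positive visual image hit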;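 note: compound added about 3h40 before a 20 min TNFalpha stimulation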;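 for inhibition: signal is the nuclear over cytoplasmic p65 intensity ratio per well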); details: HUVEC TNFa-induced p65 nuclear translocation; cell count: measured here: nuclei count (cytotoxicity indicator), at 2.08 µM; inhibition: at 2 µM, stronger effect = higher value, 0% TNFa-plus-vehicle, 100% no-TNFa wells
[2] = inhibitors of mutant huntingtin aggregation, primary screen, imaging, exon1htt(103Q)mCFP cells, high-content imaging (AID 483;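 active = visual image review flags a hit and inhibition of aggregation exceeds 20%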;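 note: compound exposure lasted 3 days before fixation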;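 for nuclei count: percent of the per-plate median nuclei count of sample wells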); details: exon1htt(103Q)mCFP cell line, aggregate imaging, at 2 µM; inhibition of aggregation: stronger effect = higher value; nuclei count: measured here: cell count, toxicity
[3] = inhibitors of E-selectin induction by TNFa, primary screen, imaging, HUVEC, immunofluorescence, MLSMR starter and 10KST1 sets (AID 487;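 active = visually confirmed hit in the image check and inhibition above 20%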;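 for inhibition: signal is fraction of cell area covered by stained E-selectin grains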;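 for nuclei count: 100% = median nuclei count of all wells on the same plate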); details: HUVEC TNFalpha-induced E-selectin immunofluorescence imaging, at 2 µM; inhibition: stronger effect = higher value; nuclei count: measured here: cell number, toxicity
[4] = molecular target: Voltage-gated potassium channel subunit beta-2 (Rattus norvegicus) (UniProt P62483); assay: KvBeta enzyme negative modulators, primary screen, biochemical, NADPH fluorescence (AID 622;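 active = fluorescence slope higher than the sample average by over 3 SD, cut at about -0.22 in these data, passing the limit was not always enough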;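 note: slope of raw intensity against log time taken from 70 to 1610 s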); details: recombinant KvBeta, 4-cyanobenzaldehyde reduction, at 10 µM, stronger effect = higher value
Voltage-gated potassium channel subunit beta-2 (Rattus norvegicus), sequence (P62483 whole entry, looked up): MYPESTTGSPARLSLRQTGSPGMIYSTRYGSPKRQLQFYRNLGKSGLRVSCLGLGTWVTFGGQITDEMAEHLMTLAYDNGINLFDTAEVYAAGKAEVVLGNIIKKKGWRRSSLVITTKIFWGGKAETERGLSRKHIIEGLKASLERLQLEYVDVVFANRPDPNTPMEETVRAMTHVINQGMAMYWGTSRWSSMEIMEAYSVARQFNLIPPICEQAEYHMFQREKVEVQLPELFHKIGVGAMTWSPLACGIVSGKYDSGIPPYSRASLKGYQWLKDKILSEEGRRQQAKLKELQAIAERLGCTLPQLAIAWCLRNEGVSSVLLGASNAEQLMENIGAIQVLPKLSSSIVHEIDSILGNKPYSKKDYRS

[5] = molecular target: Voltage-gated potassium channel subunit beta-2 (Rattus norvegicus) (UniProt P62483); assay: KvBeta positive modulators, primary screen, biochemical, NADPH fluorescence (AID 623;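 active = NADPH fluorescence slope more negative than the mean of all samples by about 3 SD, 99.7% confidence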;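 note: fluorescence intensity change per second fitted from 20 to 320 s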); details: Recombinant KvBeta, NADPH fluorescence decrease slope, 10 min; at 10 µM; stronger effect = lower value
[6] = molecular target: Alpha-2C adrenergic receptor (Homo sapiens) (UniProt P18825); assay: modulators of alpha2C/GIRK thallium flux, primary screen, cell-based, HEK293 alpha2C/GIRK1/2 (AID 624); details: thallium flux BTC fluorescence, at 10 µM, actives lie on both sides;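 note: slope of fluorescence ratio to pre-addition baseline per second over 15 to 24 s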
Alpha-2C adrenergic receptor (Homo sapiens), sequence (P18825 whole entry, looked up): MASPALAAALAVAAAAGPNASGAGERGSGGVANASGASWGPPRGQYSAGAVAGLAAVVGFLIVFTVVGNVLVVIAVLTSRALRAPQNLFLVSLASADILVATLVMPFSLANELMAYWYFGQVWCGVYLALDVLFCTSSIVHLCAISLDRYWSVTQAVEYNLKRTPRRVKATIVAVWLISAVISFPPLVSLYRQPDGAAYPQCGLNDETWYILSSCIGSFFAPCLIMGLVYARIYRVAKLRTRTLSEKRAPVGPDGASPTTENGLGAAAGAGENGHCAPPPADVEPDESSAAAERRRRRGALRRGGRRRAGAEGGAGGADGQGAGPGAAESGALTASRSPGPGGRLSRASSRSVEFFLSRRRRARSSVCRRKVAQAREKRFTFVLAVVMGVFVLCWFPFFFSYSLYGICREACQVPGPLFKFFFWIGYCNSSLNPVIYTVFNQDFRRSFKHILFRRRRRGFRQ

[7] = inhibitors of Sendai virus-induced IRF3 signaling, primary screen, TLR/RLR signaling modifier project, cell-based, Sendai virus stimulus, luciferase, 10K MLSCN set (AID 602276;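 active = inhibition at or above 50% at 10 µM; inactive = inhibition below 50%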;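 note: firefly luciferase from ISG56 promoter only with Renilla not read in this screen; 0% = Sendai virus plus DMSO and 100% = medium plus DMSO without virus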); details: HEK293 RL24 IRF3 luciferase reporter, at 10 µM, stronger effect = higher value
[8] = inhibitors of poly I:C-induced TLR3 signaling, primary screen, cell-based, poly I:C stimulus, luciferase, 10K MLSCN set (AID 602277;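 active = inhibition of the reporter signal at or above 50%; inactive = inhibition below 50%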); details: HEK293-TLR3 RL24 IRF3 luciferase reporter, at 10 µM, stronger effect = higher value

Structure (SMILES) | cell count [1] | inhibition [1] | inhibition of aggregation [2] | nuclei count [2] [%] | inhibition [3] | nuclei count [3] [%] | fluorescence slope [4] | NADPH fluorescence slope [5] | slope [6] | inhibition [7] | inhibition [8]
O=C(CSc1nnc(-c2cnccn2)n1Cc1ccco1)c1ccc(Cl)cc1 | 287 | 16.6% (inactive) | -32.9% (inactive) | 95.7 | -8.9% (inactive) | 124 | -0.473 (inactive) | 4.5e-06 (inactive) | 0.00285 (inactive) | 8.56% (inactive) | 22.1% (inactive)
Cc1nc2nc(-c3cccnc3)nn2c(C)c1Cl | 689 | -13.8% (inactive) | -5.4% (inactive) | 81.3 | -32.8% (inactive) | 107 | -0.333 (inactive) | -3.7e-05 (inactive) | 0.00559 (inactive) | -17.9% (inactive) | -15.3% (inactive)
CCN(CCNC(=O)C1CCN(S(=O)(=O)c2cccc3cccnc23)CC1)c1ccccc1 | 614 | 5.8% (inactive) | -11% (inactive) | 112 | 2.5% (inactive) | 108 | -0.569 (inactive) | 2.5e-05 (inactive) | 0.00561 (inactive) | 11.9% (inactive) | 12.7% (inactive)
COc1ccc(-n2cnnc2SCCC#N)cc1 | 520 | -3.8% (inactive) | -0.2% (inactive) | 82.5 | -115% (inactive) | 122 | -0.549 (inactive) | -2.7e-05 (inactive) | 0.00567 (inactive) | 6.27% (inactive) | 12% (inactive)
CCOC(=O)Cc1csc(NC(=O)CSc2nnc(-c3ccncc3)n2Cc2ccco2)n1 | 516 | -12.9% (inactive) | 14.5% (inactive) | 97.6 | -61.4% (inactive) | 122 | -0.595 (inactive) | -6.1e-05 (inactive) | 0.0058 (inactive) | 10.4% (inactive) | 10.6% (inactive)
Cc1ccc(C2c3c(oc4ccccc4c3=O)C(=O)N2c2nnc(C(C)C)s2)o1 (configuration not stated) | 622 | -13.1% (inactive) | -21.4% (inactive) | 90.4 | -37.8% (inactive) | 102 | -0.436 (inactive) | -5.6e-05 (inactive) | 0.00484 (inactive) | 9.17% (inactive) | 19.7% (inactive)
CCSc1nnc(-c2ccc(OC)cc2)o1 | 651 | 11.1% (inactive) | 0% (inactive) | 99.1 | 61.5% (inactive) | 106 | -0.242 (inactive) | -1.2e-05 (inactive) | 0.00568 (inactive) | -34% (inactive) | -118% (inactive)
CCn1cc(C(=O)NCC2CCCO2)c(=O)c2cc(S(=O)(=O)N(C)C)ccc21 (configuration not stated) | 767 | -2.4% (inactive) | -9.8% (inactive) | 105 | -50.6% (inactive) | 117 | -0.465 (inactive) | -8.2e-05 (inactive) | 0.00671 (inactive) | -12.7% (inactive) | 1.32% (inactive)
CC(C)CCNC(=O)C(c1ccco1)N(CC1CCCO1)C(=O)Cn1nnc2ccccc21 (configuration not stated) | 393 | 10.3% (inactive) | 5.4% (inactive) | 104 | -72.5% (inactive) | 103 | -0.612 (inactive) | -4.6e-05 (inactive) | 0.00382 (inactive) | 8.01% (inactive) | 16.4% (inactive)
Nn1c(SCC(=O)Nc2ccc(S(=O)(=O)N3CCCC3)cc2)nnc1C(F)(F)F | 704 | -3.3% (inactive) | -7% (inactive) | 104 | -33.2% (inactive) | 128 | -0.504 (inactive) | -6.5e-05 (inactive) | 0.00607 (inactive) | 9.87% (inactive) | 12.8% (inactive)
Cc1ccccc1Cn1ccc(NC(=O)c2cnn3c(C(F)(F)F)cc(-c4ccco4)nc23)n1 | 568 | -3.8% (inactive) | 10.6% (inactive) | 96.8 | -7.4% (inactive) | 99.2 | -0.613 (inactive) | -5.8e-05 (inactive) | 0.00253 (inactive) | 19.2% (inactive) | 32% (inactive)
CCn1c(CSc2nnc(-c3cccnc3)n2-c2ccccc2C)nc2cc(C(=O)O)ccc21 | 463 | -13.1% (inactive) | 5.1% (inactive) | 101 | -22.2% (inactive) | 161 | -0.509 (inactive) | -0.000162 (inactive) | 0.00507 (inactive) | 2.24% (inactive) | 9.03% (inactive)
Cc1ccc(S(=O)(=O)Cn2nnnc2CN(Cc2ccco2)Cc2cccs2)cc1 | 324 | -1.6% (inactive) | 6.8% (inactive) | 108 | -85.1% (inactive) | 133 | -0.594 (inactive) | -4.2e-05 (inactive) | 0.00355 (inactive) | 7.14% (inactive) | 6.8% (inactive)
CCOC(=O)CSc1nc2cc(C(=O)N3CCC(C(N)=O)CC3)ccc2c(=O)n1-c1ccccc1 | 391 | 4.8% (inactive) | -5.8% (inactive) | 93.5 | -26.1% (inactive) | 95.3 | -0.37 (inactive) | -5.8e-05 (inactive) | 0.00452 (inactive) | 10.8% (inactive) | 9.87% (inactive)
CC(=O)N1CCc2cc(S(=O)(=O)CCC(=O)Nc3cccc(F)c3)ccc21 | 331 | -1.4% (inactive) | 0.3% (inactive) | 126 | -19.8% (inactive) | 112 | -0.369 (inactive) | -4e-05 (inactive) | 0.00334 (inactive) | 7.41% (inactive) | 19.1% (inactive)
COc1cccc(N(C(=O)c2ccco2)C(C(=O)NC2CCCC2)c2ccc(N(C)C)cc2)c1 (configuration not stated) | 582 | -1.6% (inactive) | -38.4% (inactive) | 98.6 | 5.4% (inactive) | 77.9 | -0.44 (inactive) | -0.000142 (inactive) | 0.00648 (inactive) | 6.61% (inactive) | 15.9% (inactive)
NC(=O)C1(N2CCCCC2)CCN(CC(=O)Nc2cc(Cl)ccc2Cl)CC1 | 357 | -3% (inactive) | 14.8% (inactive) | 86.2 | 26.7% (inactive) | 74.8 | -0.583 (inactive) | -5.7e-05 (inactive) | 0.00416 (inactive) | -15.6% (inactive) | -7.63% (inactive)
CC(=O)NCc1ccc(C(=O)CSc2nnc(-c3ccncc3)n2Cc2ccccc2)o1 | 461 | -1.1% (inactive) | 16.2% (inactive) | 96 | -25.7% (inactive) | 127 | -0.59 (inactive) | -5.8e-05 (inactive) | 0.00604 (inactive) | 12.6% (inactive) | 20.5% (inactive)
CCC1CCCCN1S(=O)(=O)c1ccc(C(=O)Nc2nnc(-c3ccccc3Cl)o2)cc1 (configuration not stated) | 322 | 5.2% (inactive) | -1.5% (inactive) | 107 | -52.8% (inactive) | 108 | -0.511 (inactive) | -3.2e-05 (inactive) | 0.00627 (inactive) | 18.8% (inactive) | 16.9% (inactive)
O=C(OC1CCOC1=O)c1ccc2ccccc2n1 (configuration not stated) | 633 | 4.2% (inactive) | -0.9% (inactive) | 100 | 38.1% (inactive) | 76 | -0.324 (inactive) | 2.9e-05 (inactive) | 0.00579 (inactive) | 20.6% (inactive) | 29.1% (inactive)
Cc1oc(-c2ccccc2F)nc1CS(=O)(=O)CC(=O)N1CCCCCC1 | 712 | -1.1% (inactive) | -22.4% (inactive) | 116 | -40.3% (inactive) | 117 | -0.57 (inactive) | -9.9e-06 (inactive) | 0.00627 (inactive) | -6.49% (inactive) | 1.53% (inactive)
CC1(C)CC(=O)C=C(NCCN2CCN(C(=O)Nc3ccccc3)CC2)C1 | 730 | -5.8% (inactive) | 0% (inactive) | 99.6 | -2.1% (inactive) | 109 | -0.412 (inactive) | -4.4e-05 (inactive) | 0.0067 (inactive) | -1.55% (inactive) | -0.835% (inactive)
COc1ccccc1CC(NC(C)=O)C(=O)NC1CCN(c2nnnn2-c2ccccc2)CC1 (configuration not stated) | 761 | -5.5% (inactive) | -29.5% (inactive) | 63.6 | -19.7% (inactive) | 117 | -0.624 (inactive) | 1.1e-06 (inactive) | 0.00623 (inactive) | -1.4% (inactive) | 16.9% (inactive)
NC(=O)c1cc(-c2ccccc2)nc(N2CCOCC2)n1 | 532 | 6.7% (inactive) | -2.6% (inactive) | 91 | 25.8% (inactive) | 92.5 | -0.591 (inactive) | -4.3e-05 (inactive) | 0.00656 (inactive) | 8.52% (inactive) | 25.8% (inactive)
CCOC(=O)N1CCC(NC(=O)CCC(=O)N2CC(C)Oc3ccc(Cl)cc32)CC1 (configuration not stated) | 326 | 12.5% (inactive) | -2.6% (inactive) | 81.9 | 13.6% (inactive) | 89 | -0.369 (inactive) | -5e-05 (inactive) | 0.00486 (inactive) | 7.09% (inactive) | 6.64% (inactive)
Cc1ccc2nc(NC(=O)Cn3cc4c(n3)CCCCC4)sc2c1 | 899 | 0.5% (inactive) | 4% (inactive) | 100 | -44.1% (inactive) | 123 | -0.581 (inactive) | -1.2e-05 (inactive) | 0.00613 (inactive) | -7.98% (inactive) | -11.8% (inactive)
Cc1ccc(-c2nc(N)n(C(=O)c3cccnc3)n2)cc1 | 359 | 5.5% (inactive) | -19.9% (inactive) | 113 | -110% (inactive) | 109 | -0.339 (inactive) | -5.3e-06 (inactive) | 0.00801 (inactive) | 0.795% (inactive) | 22.5% (inactive)

From PubChem BioAssay
